Source: the supplement of paper PMC3334620
Whole data set: some 33,000 sequences, median “E-score (-0.5 to 0.5)” near -0.017, cut for the highest 2% near 0.3. What follows is part of a selection rich in the highest values, with near analogues and random picks from the rest.

target: T1, Sut1 (UniProt P53032); assay: PBM E-score (8-mer binding enrichment) (E-score (-0.5 to 0.5)); higher = stronger / more preferred TF binding; conditions: protein concentration: 200 nM; construct: GST-full length
T1 sequence: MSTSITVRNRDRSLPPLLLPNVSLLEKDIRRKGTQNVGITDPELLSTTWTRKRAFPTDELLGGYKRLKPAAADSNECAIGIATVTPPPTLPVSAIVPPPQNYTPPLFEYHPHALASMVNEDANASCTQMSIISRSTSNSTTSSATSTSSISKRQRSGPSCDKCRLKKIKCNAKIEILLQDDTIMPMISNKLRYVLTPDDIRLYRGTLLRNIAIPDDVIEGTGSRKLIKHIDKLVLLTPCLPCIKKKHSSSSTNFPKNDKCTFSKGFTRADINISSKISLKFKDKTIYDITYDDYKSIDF
In short: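 Detection of bound protein used fluorescent anti-GST, with scans normalised by masliner. The proteins were GST-tagged yeast transcription factors applied at about 100-200 nM to universal all-10-mer Agilent arrays made double-stranded by primer extension. Each ungapped eight-base word, pooled with its reverse complement, was scored with an E-score from the Universal PBM Analysis Suite.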

Sequence | PBM E-score
CGGACTTA | 0.492
AGCGGTAT | 0.0737
CTTACTAC | 0.0954
ACGGACTC | 0.393
AACTCTGT | -0.0734
TCCGAGAA | 0.407
CCATCGGA | 0.255
TGTCTGAA | 0.0592
AGCGTCCC | -0.168
TACAACAA | 0.286
CATGTATA | 0.0763
ACAGTCCA | 0.0821
GGCTGACC | -0.205
AACGGACT | 0.444
GGGAGAAA | -0.0502
AGCTCCTC | -0.098
CGGAGAAC | 0.33
ACCCGGTC | -0.124
CGGTCAAG | -0.09
CAATCTCG | -0.097
ATCCGGTG | 0.0918
CCTTTAGC | -0.0413
CAATCGGA | 0.286
ACCGGAGT | 0.492
ATTTTCCC | -0.105

Sequence | PBM E-score
AAAGTAAT | 0.204
CAATTCAA | 0.0614
GCGCTAGC | -0.26
GTCCTCAC | -0.0725
TTAAATAA | 0.259
ACTGCAAG | -0.0394
CGATTCCA | 0.0585
AAACAGTC | -0.179
CAGGTCCA | -0.231
ACGTGGTG | -0.133
GCCGGAGC | 0.284
ATTTATCC | 0.33
CAAAGAAA | 0.115
GTTTGGCA | -0.0612
AGTGCATG | -0.0963
CCGAAAAG | 0.178
GCCGGTAA | 0.121
ACCTCAGC | -0.106
GTTCGGAA | 0.289
CCGAGAAA | 0.339
GAGGCATA | 0.0426
GGTTCGCA | -0.0674
AGATTAAT | 0.222
CTAAACTC | 0.225
ACGGAGGC | -0.0143

Sequence | PBM E-score
GTACGTCA | -0.0804
GGACTTCA | 0.321
AGGCGACC | -0.207
ACCCAAAT | 0.00677
CAGTCCAG | -0.325
GGGGCCAC | -0.304
TGACTTAA | 0.153
GCGCGTCA | -0.00075
GTACCGGA | 0.342
AAAGTATA | 0.214
GTCGGACA | 0.271
GTCCGGGA | 0.413
ATATAGAG | 0.0735
AGAGCGGA | 0.318
TCCGGTAA | 0.384
GTATACAA | 0.179
CATATATC | -0.0165
ATTGTCCC | -0.108
AGTTTTTA | 0.175
TTACGTAA | -0.0108
ACACTTGA | -0.00965
CAGTCCCG | -0.0578
CCTGCTAC | -0.0632
CGAGGGTC | -0.194
AGCAATTG | 0.175

Sequence | PBM E-score
AATACAAG | 0.123
CTCCGGAC | 0.473
CCTCGGGC | -0.209
ATTATTAG | 0.144
GGTCCCGA | 0.093
ACAGTCCC | -0.2
ATTCGGGC | -0.0696
CGCAATGA | -0.0747
CATGGCAG | -0.108
CGCTCCGA | 0.317
CACCGGAA | 0.361
AGCTCCCG | -0.173
TCGGAGAA | 0.436
ATCCATTA | 0.076
AATTTTAA | 0.295
ACGTCCGG | 0.101
GAGCTGAA | 0.01
ATCGCTAC | -0.0624
TCGTTCCA | -0.0676
GTTTAGTA | 0.208
ATCACCTA | -0.13
CCCTCGCG | -0.204
GTAATTCA | 0.182
AGCAGAAA | 0.175
AGAGTCCA | -0.0986

Sequence | PBM E-score
AGACTTAA | -0.137
ATTTTAAA | 0.307
CCCCGGCG | -0.00882
ATAATAAA | 0.339
GCAACGGC | -0.0987
AGACCACC | -0.0644
GTTCGGTA | 0.141
ACGGAGAT | 0.435
AAAAGGCA | 0.114
CAACCCCG | 0.355
ACTATTTG | 0.252
CCTTCGGA | 0.32
CGCTGCGA | -0.153
AGATGGCA | 0.0507
GAATTCAC | 0.0262
CTCGGTGC | -0.02
GGTCCGCA | 0.241
GATGGTGC | -0.409
ACGGAAAC | 0.0512
ATCCTTCG | 0.0447
AGCCGGAC | 0.342
ATATATAC | 0.31
AACTGTCG | 0.00476
GTATATAA | 0.277
AGCTATGC | -0.227

Sequence | PBM E-score
CATATAAA | 0.15
AGAAATTA | 0.335
AGTCGGAA | 0.243
AAGAGATC | -0.168
GACTCCGC | 0.429
ACGGGTGA | -0.0761
AAGCCGGA | 0.331
ATACGGAG | 0.362
CCATCTCC | 0.256
GACACCCA | -0.118
TAACTTAA | 0.246
ATTAGACC | -0.183
GGGAGAAC | -0.0542
GCAACTCA | 0.0595
CACCTTGC | 0.00165
GCTCAAGA | -0.148
ATCGACCC | 0.0935
CTCCGGTA | 0.413
AGAGCGCA | -0.306
AAGAAAAG | 0.116
ATCCGGAG | 0.414
CGATAAAA | 0.303
ACTTATAG | 0.0142
CGATTTAA | 0.242
AGGATAAT | 0.113

Sequence | PBM E-score
CGACGCTA | -0.089
AGAATGTC | -0.0101
GCCCAAAA | -0.0622
CTCCTAAG | -0.111
GCACCTTA | -0.00495
ACTCCGCA | 0.473
GATTTGAA | 0.142
CTTCCGTA | 0.181
GATGGTGA | -0.174
CAAGTCAC | -0.0175
CGAGTCCC | 0.014
GTAACGTA | 0.0551
ATGTTGAA | 0.131
GATCGGAA | 0.159
AACCGAAT | 0.099
ATCCGTGC | 0.0778
CTCCGCCC | 0.217
CATTTCAA | 0.275
CGGAGATC | 0.445
TAATCGGA | 0.308
CGTACTAC | 0.0559
AGTAATAT | 0.312
CCGGAGCG | 0.234
ACCAGCTG | -0.203
